In the OligoGym collection:
Also: reference of the scale not given here.

Each sequence was assayed against NARF (assay: pooled miR-30 sensor sort-seq; sequence = guide strand). Conditions: shRNA.
ATCCTCGTTGAACAGCTCCTTG showed a sensor-assay potency score (higher = more potent) of -0.97. TTGTTTTCTTACTACATTCCTT was tested, and the sensor-assay potency score (higher = more potent) was -0.477. In the case of TATTTGAGCAATTTCACCTGAT, the sensor-assay potency score (higher = more potent) is reported as 0.609.

What follows are sequences tested against NAT8L in the same assay as above. Conditions: shRNA.
With TTCTCTGTCCCTTCGCTCGCTT the sensor-assay potency score (higher = more potent) was -0.787. Sequence TCTTAGGGTACAAACTACCGTT has a sensor-assay potency score (higher = more potent) of -0.674. TAGCGGTGGTAGCGGACCTGGA showed a sensor-assay potency score (higher = more potent) of -1.68. Work on TAACTTATTAGAAAATGTGTTG yielded a sensor-assay potency score (higher = more potent) of -0.872. In the case of TTGGCGATGCCCTTGCCTCGGA, the sensor-assay potency score (higher = more potent) is reported as -0.817. With TGCCTCGGAAACGTGAGTCCAC the sensor-assay potency score (higher = more potent) was -0.669. For TTGTCCTCCTCGTGGGCCCGTG, the sensor-assay potency score (higher = more potent) was -1.12. Sequence ATCCGCAGCAGCTCCACCGTGT has a sensor-assay potency score (higher = more potent) of -0.56. With TACAGTCTACAAAACTCCCATC the sensor-assay potency score (higher = more potent) was -1.25. In the case of TTAACAAAATCTGAGCTGCAAG, the sensor-assay potency score (higher = more potent) is reported as -1.08. TTGTGCACCACGGCGAACTCCA gave a sensor-assay potency score (higher = more potent) of -0.938. TGAGTCCACAGACATCCGCAGC showed a sensor-assay potency score (higher = more potent) of -1.61.
